CYP2C19 inh: human CYP2C19 inhibition. CYP2C19 Supersomes, luciferin-H EGE luminescence, 30 min. inhibition, % at 5 µM. actives 21% (n = 96,000). AID 778;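 active = CYP2C19 inhibition above a set limit at 5 µM in the primary screen, cut at about 50% in these data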;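 note: plate controls were negative control wells for no effect and 2.5 mM tranylcypromine positive control for full effect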
Target sequence (P33261 whole entry, looked up): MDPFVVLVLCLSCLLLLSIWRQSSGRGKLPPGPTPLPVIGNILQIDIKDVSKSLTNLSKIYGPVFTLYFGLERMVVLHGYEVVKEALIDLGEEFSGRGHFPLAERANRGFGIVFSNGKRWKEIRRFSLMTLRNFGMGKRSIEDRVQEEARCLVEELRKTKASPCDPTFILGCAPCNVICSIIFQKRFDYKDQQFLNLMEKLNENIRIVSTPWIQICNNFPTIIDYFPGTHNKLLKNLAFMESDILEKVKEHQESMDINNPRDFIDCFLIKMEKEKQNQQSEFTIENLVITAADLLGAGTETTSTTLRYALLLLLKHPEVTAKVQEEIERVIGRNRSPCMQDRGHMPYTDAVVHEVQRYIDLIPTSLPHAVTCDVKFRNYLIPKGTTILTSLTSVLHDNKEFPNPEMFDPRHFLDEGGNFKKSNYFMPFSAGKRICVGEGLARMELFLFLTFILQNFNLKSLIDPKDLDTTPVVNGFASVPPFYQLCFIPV
CYP2C19 activ: activators of human cytochrome P450 2C19; P33261; 96,000 tested, under 10 active; activation factor at 5 µM; AID 1025; recombinant CYP2C19, luciferin-H EGE luminescence; active compounds read high; 0 = fully inhibited enzyme, 1 = untreated enzyme;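 active = activation factor of at least 2 at 5 µM in the primary screen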;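 note: 0 = wells with 2.5 mM tranylcypromine and 1 = vehicle-only wells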
Cav3 T inh: human Cav3.2 channel inhibition, primary screen | AID 449739 | O95180 | Cav3.2-expressing cells, Fluo-4 calcium fluorescence FDSS; active compounds read low | B-score at 10 µM | actives 4% (n = 100,000);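 active = single-dose well whose peak fluorescence ratio is a statistical outlier from its plate by either plate-standardised score or position-corrected B-score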
CYP2C9 activ: activators of human CYP2C9; P11712; recombinant CYP2C9, luciferin-H conversion, luminescence; active compounds read high; factor 1 = untreated enzyme, 0 = blocked; activation factor at 5 µM; actives 1.4% (n = 96,000); AID 1024;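 active = activation factor of 2 or more for CYP2C9 at a 5 µM dose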;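 note: 0 = sulfaphenazole-blocked wells and 1 = vehicle-only wells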
CYP2C9 inh: blocks human cytochrome P450 2C9. inhibition, % at 5 µM. P11712. CYP2C9 Supersomes, luciferin-H conversion, luminescence. AID 777. actives 20% (n = 96,000);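 active = blocking of liver enzyme CYP2C9 beyond about 50% at 5 µM, limit read from the data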
* = called active by the depositor; / = not tested or not shown. Only some compounds are listed: those with a hit (about 27% of all), similar ones and a draw of the others.

SMILES	CYP2C19 inh	CYP2C19 activ	Cav3 T inh	CYP2C9 activ	CYP2C9 inh
COc1ccccc1OCC(=O)Nc1cccc(-c2nc3ccccc3o2)c1	30	0.7	-0.41	0.5	48
CN(C)C=Nc1ncc2c([nH]c3ccccc32)c1C#N	63*	0.4	1	0.5	50
Cc1cc(C(=O)COC(=O)CCC(=O)c2ccc3c(c2)OCCO3)c(C)n1Cc1ccco1	67*	0.3	-4.3	0.3	68*
Cc1ccc(-n2c(SCC(=O)NC3CCCCC3)nc3c(c2=O)SCC3)cc1	24	0.8	/	0.9	8
Cc1nnc(SCC(=O)Nc2sccc2C(N)=O)n1Cc1ccccc1	76*	0.2	1.3	2.3*	-128
CN(CC(=O)NC(c1ccccc1)c1ccccc1)Cc1nc2ccccc2c(=O)[nH]1	49	0.5	-1.2	0.6	44
COc1ccc(OC)c(C(c2nnnn2Cc2ccccc2)N2CCN(C3CCCCC3)CC2)c1 (stereo unspecified)	1	1	-2.9	0.9	8
CCCN(CCO)Cc1ccc(Br)cc1	12	0.9	-1	1.1	-15
O=C(Cn1cc2c(n1)CCCC2)N1CCCC1	0	1	0.79	1.1	-10
Cc1cccc(OCc2nnc(SCC(=O)N3CCc4ccccc43)n2C)c1	17	0.8	0.47	0.8	20
CCOC(=O)C1=C(c2ccccc2)NC(SCC(=O)Nc2ccccc2C)=C(C#N)C1c1ccco1 (stereo unspecified)	57*	0.4	-7.4*	0.2	75*
Cc1nn(-c2ccccc2)c(C)c1NC(=O)c1ccc(S(=O)(=O)N2CCCC2)cc1	12	0.9	0.92	0.4	57*
COc1ccc(N(CC(=O)Nc2ccc(OC)c(Cl)c2)S(=O)(=O)c2c(C)noc2C)cc1	3	1	0.58	1	0
Cc1ccc(OCCCCn2ccnc2)c(Cl)c1	100*	0	-0.26	0	98*
CN(C(=S)NC1=CCS(=O)(=O)C1)C1CCCCC1	21	0.8	1	1	0
CC1CCCN(c2nc3ccccc3nc2C(C#N)S(=O)(=O)c2ccccc2)C1 (stereo unspecified)	10	0.9	/	0.7	30
O=C(CSc1nc2ccccc2c(=O)[nH]1)c1cccs1	39	0.6	0.0083	0.3	66*
CCOC(=O)c1[nH]c(C)c(C(=O)N2CCN(c3ccccc3)CC2)c1C	35	0.7	0.56	0.5	55*
Cc1ccc(C(=O)Nc2ccc3c(c2)CCC3)o1	78*	0.2	-0.016	1.1	-13
Cc1cc2c(=O)n(Cc3ccco3)c(SCC(=O)N3CCCc4ccccc43)nc2s1	32	0.7	-0.95	0.1	90*
Cc1nn(C)c(C)c1CN(C)C(=O)c1cnn2c1NC(c1ccccc1)CC2C(F)(F)F (stereo unspecified)	32	0.7	0.52	0.3	65*
CN(CC(=O)NCc1ccc(Cl)cc1)S(=O)(=O)c1cccc2cccnc12	45	0.5	-0.021	1.7	-72
CC1(C)CN2C(=S)N(c3ccccc3)C(c3ccccc3)N2C1 (stereo unspecified)	67*	0.3	-4.4	0.3	66*
Cc1[nH]c2ccc(CNS(=O)(=O)c3ccc(S(=O)(=O)N4CCOCC4)cc3)cc2c1C	64*	0.4	0.2	0.3	71*
COc1ccccc1-n1cnnc1SCC(=O)Nc1nc(C)c(Cl)cc1Cl	75*	0.3	-0.24	0.8	21
SMILES	CYP2C19 inh	CYP2C19 activ	Cav3 T inh	CYP2C9 activ	CYP2C9 inh
CC(C)NCC(O)COc1ccc(CCOCC2CC2)cc1 (stereo unspecified)	/	/	-0.34	/	/
COc1ccc(C2N=C(c3ccccc3)NC(c3ccccc3)=N2)cc1	/	/	-1.3	/	/
CC(C)(Oc1ccc(Cl)cc1)C(=O)NCCCn1ccnc1	100*	0	0.53	0.1	87*
CCOc1ccc(NS(=O)(=O)c2cc(Cl)ccc2OC)cc1	43	0.6	-3.1	0.1	91*
COc1cccc(/C=N/n2c(C)nc3ccccc3c2=O)c1O	38	0.6	-0.8	0.3	69*
CC(C)C(=O)NC(Nc1cccc2cccnc12)C(Cl)(Cl)Cl (stereo unspecified)	59*	0.4	-5.1*	0.4	63*
CSc1cccc(NC(=O)CN(Cc2ccc(Cl)cc2)S(C)(=O)=O)c1	92*	0.1	-3.4*	0.1	92*
O=C(Cc1cccs1)Nc1cccc(-c2nc3ccccc3o2)c1	27	0.7	-0.31	0.3	67*
COc1cccc(CN2C(=O)N(C(C)C)C(N(O)C(=O)NC(C)C)C2(C)C)c1OC (stereo unspecified)	-1	1	/	0.9	11
Cc1ccc(-n2ccc(=O)c(-c3ccnc(SCc4cccc(Cl)c4)n3)n2)cc1	20	0.8	0.0053	0.4	56*
CC(=O)Nc1ccc(OCC=C(Cl)Cl)cc1	24	0.8	0.0021	0.8	18
CCC1(CC)C(=O)NN(c2ccccc2)C1=O	/	/	-0.18	/	/
CCOc1ccccc1C(=O)Nc1ccccc1O	27	0.7	-0.9	5.7*	-469
Cc1cc2ncn(-c3ncnc4sc5c(c34)CCCC5)c2cc1C	83*	0.2	-5.7*	0.3	66*
Cc1cc(Cl)ccc1OCc1nc(-c2ccc(O)cc2)n[nH]1	97*	0	-0.58	0.1	94*
CCc1nc(N)c(C#N)c(-c2ccncc2)c1C	100*	0	0.24	0.3	73*
COc1ccc(/C(C)=N/NC(=O)c2ccc(N(C)C)cc2)cc1	1	1	/	0.9	9
O=C1c2cccnc2C(Nc2ccc(S(=O)(=O)N3CCCCC3)cc2)N1Cc1ccccc1 (stereo unspecified)	13	0.9	0.37	0.7	33
CCSc1nnc(NC(=O)CSc2nc3c(c(=O)n2CCOC)SC(C)C3)s1 (stereo unspecified)	/	/	-0.32	/	/
CC(C)(C)c1ccc(-c2nnc(SCCC#N)n2C2CCCC2)cc1	14	0.9	-4.4*	0.6	41
O=C(CN1CCN(Cc2ccccc2Cl)C1=O)NC1CCCCCC1	60*	0.4	-0.58	1.8	-80
Cc1cc(=O)[nH]c(SCC(=O)Nc2ccc(C(=O)O)cc2)n1	14	0.9	/	0.8	16
CC12CC(c3ccccc3O1)N(C(=O)c1ccc(Br)o1)C(=O)N2c1ccccc1 (stereo unspecified)	31	0.7	1.5	0.4	62*
Cn1c(=O)[nH]c(=O)c2c1nc(NCc1ccco1)n2CCCc1ccccc1	0	1	1	0.9	7
COc1ccc(S(=O)(=O)N(CC(=O)NC2CC2)c2ccc(C)cc2)cc1OC	99*	0	-0.35	0.9	13
O=C(Oc1cccc(NC(=O)c2ccco2)c1)c1ccc(Br)c(S(=O)(=O)N2CCCCC2)c1	26	0.7	-3.5	0.5	48
CCc1nn(-c2cc(Cl)ccc2OC)c2c1C(=O)CCC2	34	0.7	-1.6	0.8	16
O=C(NNC1CC(=O)N(c2ccc3c(c2)OCCO3)C1=O)c1ccccc1 (stereo unspecified)	6	0.9	1.8	0.9	6

Assay outcomes as filed in PubChem.
